Results as given in PubChem BioAssay (NCI).
Compounds without any hit were thinned out: in the full panel of roughly 79,000, 15% have a hit. Active and inactive are the calls of the source. Rule as the data show it: active = growth inhibition above about 70%; inactive = the rest.

Assays:
[1] = NCI Yeast Anticancer Drug Screen. Data for the rad52 strain (AID 147);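 also: 0% = growth of vehicle-treated control cultures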; details: S. cerevisiae rad52 mutant growth inhibition, hits give high values
Procedure, shortened: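 Inhibition of yeast growth, referenced to vehicle controls, was the measured output for a strain with defective DNA damage repair.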

[2] = NCI Yeast Anticancer Drug Screen. Data for the wt1 strain (AID 149);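 also: 0% = growth of vehicle-treated wt1 cultures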; details: S. cerevisiae wt1 strain (SPY 50644) growth inhibition, hits give high values
Procedure, shortened: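 wt1 strain grown with compound or vehicle; inhibition taken from the growth difference.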

[3] = NCI Yeast Anticancer Drug Screen. Data for the rad50EPP+ strain (AID 151);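 also: 0% = growth of vehicle-treated control cultures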; details: S. cerevisiae rad50 mutant strain, hits give high values
Procedure, shortened: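 Genetically defined yeast (rad50EPP+, DNA damage repair alteration) is grown with compound, and inhibition of growth is expressed relative to vehicle-treated controls.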

[4] = NCI Yeast Anticancer Drug Screen. Data for the mgt1 strain (AID 153); details: S. cerevisiae mgt1 mutant growth inhibition, hits give high values
Procedure, shortened: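 In the mgt1 strain, test compounds were added and growth inhibition was determined relative to vehicle-treated controls.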

[5] = NCI Yeast Anticancer Drug Screen. Data for the rad50 strain (AID 155);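 also: 0% = growth of vehicle-only cultures of the same strain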; details: S. cerevisiae rad50 strain growth inhibition, hits give high values
Procedure, shortened: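 DNA repair mutant yeast, compound exposure, growth read-out; inhibition is taken relative to vehicle.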

[6] = NCI Yeast Anticancer Drug Screen. Data for the mec2-1 strain (AID 157); details: S. cerevisiae mec2-1 strain, hits give high values
Procedure, shortened: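 Each compound was tested on mec2-1 yeast, a strain altered in DNA damage repair or cell cycle control. Growth inhibition is reported relative to vehicle.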

[7] = NCI Yeast Anticancer Drug Screen. Data for the rad14 strain (AID 159);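 also: 0% = growth of vehicle-treated control cultures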; details: S. cerevisiae rad14 strain growth inhibition, hits give high values
Procedure, shortened: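 DNA repair-defective yeast, compound-exposed; % growth inhibition derived by comparison with vehicle-treated controls.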

[8] = NCI Yeast Anticancer Drug Screen. Data for the sgs1 mgt1 strain (AID 161);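 also: 0% = growth of cultures given vehicle only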; details: S. cerevisiae sgs1 mgt1 strain, hits give high values
Procedure, shortened: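 Test agents were incubated with a DNA-repair-mutant yeast strain. Growth was then read and compared against vehicle-treated controls.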

[9] = NCI Yeast Anticancer Drug Screen. Data for the CLN2oe strain (AID 163);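 also: 0% = growth of vehicle-only control cultures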; details: S. cerevisiae CLN2oe strain, hits give high values
Procedure, shortened: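 First, the altered yeast strain was treated with each compound; second, its growth was measured; finally, inhibition was derived by comparison with vehicle controls.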

[10] = NCI Yeast Anticancer Drug Screen. Data for the cln2 rad14 strain (AID 165);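 also: 0% = growth equal to vehicle treated cultures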; details: S. cerevisiae cln2 rad14 strain, hits give high values
Procedure, shortened: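 Test compounds were added to cln2 rad14 yeast cultures; inhibition of growth was then determined by comparison with vehicle treatment.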

[11] = NCI Yeast Anticancer Drug Screen. Data for the bub3 strain (AID 167); details: S. cerevisiae bub3 mutant strain, hits give high values
Procedure, shortened: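 In this screen, a yeast mutant lacking normal mitotic checkpoint function is challenged with compound. Relative growth versus vehicle gives the inhibition value.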

[12] = NCI Yeast Anticancer Drug Screen. Data for the mlh1 strain (AID 171);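 also: 0% = growth of vehicle-treated control cultures of the same strain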; details: S. cerevisiae mlh1 strain growth inhibition, hits give high values
Procedure, shortened: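 Inhibition values reflect reduced yeast growth in the presence of compound, referenced to vehicle controls, using a strain chosen for its alteration in DNA repair or cell cycle control.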

[13] = NCI Yeast Anticancer Drug Screen. Data for the sgs1 strain (AID 173);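 also: 0% = growth of vehicle-only control cultures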; details: S. cerevisiae sgs1 mutant, hits give high values
Procedure, shortened: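 Vehicle-treated cultures served as reference for growth inhibition of a yeast strain altered in DNA damage repair or cell cycle control after compound exposure.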

[14] = NCI Yeast Anticancer Drug Screen. Data for the mlh1 rad18 strain (AID 175); details: S. cerevisiae mlh1 rad18 strain growth inhibition, hits give high values
Procedure, shortened: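 Inhibition values reflect reduced growth of mutant yeast versus vehicle-treated controls following compound exposure; the mutations affect DNA damage repair.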

[15] = NCI Yeast Anticancer Drug Screen. Data for the wt2 strain (AID 169);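 also: 0% = growth of vehicle-treated yeast cultures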; details: S. cerevisiae wt2 strain growth inhibition, hits give high values
Procedure, shortened: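 The panel's yeast strains carry defined changes in DNA repair or cell cycle genes. Each strain is grown with compound, and growth loss is scored relative to vehicle.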

[16] = NCI Yeast Anticancer Drug Screen. Data for the rad18 strain (AID 177); details: S. cerevisiae rad18 mutant growth inhibition, hits give high values
Procedure, shortened: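 Steps: expose repair-mutant yeast to compound; measure growth; express as inhibition relative to vehicle control.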

[17] = at 5.0 µM (retest, dose inferred, filed as 0.5)
[18] = at 50.0 µM (retest, dose inferred, filed as 5.0)

Measured: growth inhibition

Cc1nc(-c2cc3cc([N+](=O)[O-])ccc3oc2=O)cs1
active: [1]; at 100.0 µM 97% | [2]; at 100.0 µM 92% | [3]; at 33.0 µM 81% | [3]; at 100.0 µM 99% | [4]; at 100.0 µM 89% | [5]; [18] 84% | [5]; at 50.0 µM 89.9% | [5]; at 100.0 µM 94% | [6]; [18] 100% | [6]; at 50.0 µM 94.2% | [6]; at 100.0 µM 94% | [7]; at 100.0 µM 96% | [8]; at 50.0 µM 89.3% | [9]; at 100.0 µM 81% | [11]; at 50.0 µM 89.4% | [11]; at 100.0 µM 92% | [12]; at 100.0 µM 98% | [13]; at 100.0 µM 99% | [14]; [18] 91%
inactive: [1]; at 1.2 µM 13% | [1]; at 3.7 µM 39% | [1]; at 11.0 µM 47% | [1]; at 33.0 µM 65% | [2]; at 1.2 µM -5% | [2]; at 3.7 µM 5% | [2]; at 11.0 µM 11% | [2]; at 33.0 µM 25% | [3]; at 1.2 µM -7% | [3]; at 3.7 µM 26% | [3]; at 11.0 µM 57% | [4]; at 1.2 µM -1% | [4]; at 3.7 µM 6% | [4]; at 11.0 µM 5% | [4]; at 33.0 µM 25% | [5]; at 1.2 µM 20% | [5]; at 3.7 µM 17% | [5]; [17] 17% | [5]; at 11.0 µM 23% | [5]; at 33.0 µM 42% | [6]; at 1.2 µM -15% | [6]; at 3.7 µM -3% | [6]; [17] 18% | [6]; at 11.0 µM 3% | [6]; at 33.0 µM 16% | [7]; at 1.2 µM -1% | [7]; at 3.7 µM 6% | [7]; at 11.0 µM 13% | [7]; at 33.0 µM 25% | [8]; [17] 13% | [8]; [18] 46% | [9]; at 1.2 µM -22% | [9]; at 3.7 µM 3% | [9]; at 11.0 µM 8% | [9]; at 33.0 µM 20% | [10]; [17] 2% | [10]; [18] 13% | [10]; at 50.0 µM 59.4% | [11]; at 1.2 µM -15% | [11]; at 3.7 µM -2% | [11]; [17] -15% | [11]; at 11.0 µM -1% | [11]; at 33.0 µM 3% | [11]; [18] 60% | [12]; at 1.2 µM -2% | [12]; at 3.7 µM -12% | [12]; at 11.0 µM 10% | [12]; at 33.0 µM 34% | [13]; at 1.2 µM 5% | [13]; at 3.7 µM 31% | [13]; at 11.0 µM 42% | [13]; at 33.0 µM 62% | [14]; [17] 16% | [14]; at 50.0 µM 14.9%

CCCC(=O)Oc1c(C)cc([N+](=O)[O-])cc1[N+](=O)[O-]
inactive: [1]; at 1.2 µM 4% | [1]; at 3.7 µM 26% | [2]; at 1.2 µM 1% | [2]; at 3.7 µM 0% | [3]; at 1.2 µM 35% | [4]; at 1.2 µM 3% | [4]; at 3.7 µM 11% | [4]; at 11.0 µM 56% | [5]; at 1.2 µM 4% | [5]; at 3.7 µM 25% | [5]; [17] 14% | [6]; at 1.2 µM -1% | [6]; at 3.7 µM 21% | [6]; [17] 33% | [7]; at 1.2 µM 1% | [7]; at 3.7 µM 14% | [8]; [17] 39% | [9]; at 1.2 µM -11% | [9]; at 3.7 µM -2% | [10]; [17] -1% | [11]; at 1.2 µM 12% | [11]; at 3.7 µM 42% | [11]; [17] 40% | [15]; at 1.2 µM 2% | [15]; at 3.7 µM 4% | [13]; at 1.2 µM 5% | [13]; at 3.7 µM 27% | [14]; [17] 18% | [16]; at 1.2 µM 5% | [16]; at 3.7 µM 20%
active: [1]; at 11.0 µM 99% | [1]; at 33.0 µM 97% | [1]; at 100.0 µM 99% | [2]; at 11.0 µM 98% | [2]; at 33.0 µM 99% | [2]; at 100.0 µM 99% | [3]; at 3.7 µM 77% | [3]; at 11.0 µM 94% | [3]; at 33.0 µM 99% | [3]; at 100.0 µM 99% | [4]; at 33.0 µM 99% | [4]; at 100.0 µM 86% | [5]; at 11.0 µM 98% | [5]; at 33.0 µM 99% | [5]; [18] 99% | [5]; at 50.0 µM 99.4% | [5]; at 100.0 µM 99% | [6]; at 11.0 µM 99% | [6]; at 33.0 µM 99% | [6]; [18] 100% | [6]; at 50.0 µM 99.3% | [6]; at 100.0 µM 99% | [7]; at 11.0 µM 96% | [7]; at 33.0 µM 99% | [7]; at 100.0 µM 99% | [8]; [18] 99% | [8]; at 50.0 µM 99.4% | [9]; at 11.0 µM 94% | [9]; at 33.0 µM 99% | [9]; at 100.0 µM 99% | [10]; [18] 97% | [10]; at 50.0 µM 93.5% | [11]; at 11.0 µM 98% | [11]; at 33.0 µM 99% | [11]; [18] 99% | [11]; at 50.0 µM 99.5% | [11]; at 100.0 µM 99% | [15]; at 11.0 µM 98% | [15]; at 33.0 µM 99% | [15]; at 100.0 µM 99% | [13]; at 11.0 µM 99% | [13]; at 33.0 µM 99% | [13]; at 100.0 µM 99% | [14]; [18] 99% | [14]; at 50.0 µM 99.1% | [16]; at 11.0 µM 98% | [16]; at 33.0 µM 99% | [16]; at 100.0 µM 99%
